Where “and” joins values, the source holds several entries; their conditions need not be identical. Identical values can stand only once. The source holds several records for some structures; these can differ, active in one and inactive in another. Calls of active or inactive are those of the source. Rule for the calls: active = hit-call score of the fitted dose curve at least 0.9, where 1 is the maximum; inactive = score below 0.9.

The nature of the assay: ATG_MRE_CIS: Attagene CIS-FACTORIAL HepG2 Assay for human Metal Responsive Element (MRE) (AID 2282954). The following applies: HepG2 MRE cis-reporter transcription, Attagene multiplex; actives raise or lower the signal. The procedure:
ATG_CIS is a cell-based, multiplexed-readout assay that uses HepG2, a human liver cell line, with measurements taken at 24 hours after chemical dosing in a 24-well plate.ATG_MRE_CIS is one of 52 assay component(s) measured or calculated from the ATG_CIS assay. It is designed to make measurements of mRNA induction, a form of inducible reporter, as detected with fluorescence intensity signals by Reverse transcription polymerase chain reaction (RT-PCR) and Capillary electrophoresis technology.Data from the assay component ATG_MRE_CIS was analyzed into 1 assay endpoint. This assay endpoint, ATG_MRE_CIS, was analyzed with bidirectional fitting relative to DMSO as the negative control and baseline of activity. Using a type of inducible reporter, measures of mRNA for gain or loss-of-signal activity can be used to understand the reporter gene at the transcription factor-level as they relate to the gene MTF1. Furthermore, this assay endpoint can be referred to as a primary readout, because this assay has produced multiple assay endpoints where this one serves a reporter gene function. To generalize the intended target to other relatable targets, this assay endpoint is annotated to the dna binding intended target family, where the subfamily is zinc finger.
Human liver HepG2 cells are transiently transfected with multiple reporter transcription units (MRTUs) in 6-well plates using FuGene 6 reagent (Roche; 3 ml FuGene/1 mg DNA). The MRTU constructs are regulated by a cis-regulating element (promoter). […] A major difference between the CIS and TRANS system is that in CIS activities of endogenous TFs are measured, whereas the TRANS assay evaluates changes in activities of exogenous, chimeric NR-Gal4 proteins. […] At the end of 24 hour incubation, total RNA was isolated using TriZol reagent (Invitrogen). The isolated RNA is then reverse-transcribed using oligo(dT) primer and Mo-MLV reverse transcriptase (Invitrogen) with DNAse I (Ambion) treatment for 30 min. The one-tenth of the produced cDNA was amplified by PCR using Taq DNA polymerase (Invitrogen) and two reporter sequence-specific primers. The PCR products were fluorescently labeled by primer extension with 6-arboxyfluorescein (6-FAM) 5'-labeled reporter sequence-specific primer (2 min at 95 C, 20 s at 68 C and 10 min at 72 C) and these products were digested with 5U of HpaI (New England Biolabs) for 2h at 37 C. The fragments were purified using Qiaquick PCR columns (Qiagen), analyzed on an ABI 3130xL genetic analyzer (Applied Biosystems) with peak positions identified by using a set of X-rhodamine (ROX)-labeled MapMarker1000 molecular weight standards (BioVentures). The raw capillary electrophoresis data was processed using Attagraph software (Attagene).
In the case of `Cc1cc(Cc2cc(C)cc(C(C)(C)C)c2O)c(O)c(C(C)(C)C)c1`, the outcome was inactive. Consider `FC(F)(F)C1(F)C(F)(F)C(F)(F)C(F)(F)C(F)(C(F)(F)F)C1(F)F` (stereo not given), for which the compound was called inactive.

For the compound `c1ccc(CNc2ncnc3c2ncn3C2CCCCO2)cc1` (stereo not given), the compound was called inactive. With `O=C(Nc1ccc(Cl)c(Cl)c1)c1cc(Cl)cc(Cl)c1O`, the concentration at half-maximal activity (AC50) – broadly, the concentration giving half of the maximal activity seen – is 25.8 µM (active). The same measure, in the same setting: then `CC(C)c1c(C(=O)Nc2ccccc2)c(-c2ccccc2)c(-c2ccc(F)cc2)n1CC[C@@H](O)C[C@@H](O)CC(=O)O`, with 61.4 µM (active) and 34.3 µM (active). Turning to `CCCCCCc1ccc(N)cc1`, the call was inactive. Still for that read-out and setting: under `CC(=O)Nc1ccc(O)cc1` stands “inactive”; under `O=C(F)C(F)(F)C(F)(F)C(F)(F)C(F)F`, “inactive”; under `FC1(F)C=CC(F)(F)C1(F)F`, “inactive”. The same measure, in the same setting: under `CC1=CC(=O)c2ccccc2C1=O` stands “inactive”.

Take `Nc1ccc(O)c(C(=O)O)c1`: the compound was called inactive.

As for `O=C1OC(=O)C(F)(F)C1(F)F`, the compound was called inactive. With `O=C(O)CN(CCCN(CC(=O)O)CC(=O)O)CC(=O)O`, the outcome was inactive. Take `O=C(F)C(F)(F)C(F)(F)C(F)(F)C(=O)F`: the compound was classed as inactive. On the same count and under the same terms, then `COC(=O)C(F)(F)C(F)(F)C(F)(F)F`, with “inactive”; and `CCCCCCCCCCCC`, with “inactive”; and `FC(OC(F)(F)C(F)(F)C(F)(F)F)C(F)(F)F` (stereo not given), with “inactive”. Still for that read-out and setting: then `COc1ccc(C#N)cc1`, with “inactive”. In the case of `CCCCCCCCCCCC(=O)O`, the AC50 is 181 µM (active) and the compound was classed as inactive. In the case of `C=Cc1ccc(O)c(OC)c1`, the outcome was inactive.

For the compound `NS(=O)(=O)O`, the compound was classed as inactive.

For `COC1=CC(=O)C[C@@H](C)[C@]12Oc1c(Cl)c(OC)cc(OC)c1C2=O`, the result was inactive. The same measure, in the same setting: then `CCOC(C)=O`, with “inactive”; and `CC1CNCC(C)O1` (stereo not given), with “inactive”; and `Clc1ccc2c(Cl)ccnc2c1`, with “inactive”. Still for that read-out and setting: under `Cc1ccc(C(=O)c2ccccc2)cc1` stands “inactive”. Regarding `CCOC(=O)c1nc(C(Cl)(Cl)Cl)n(-c2ccc(Cl)cc2Cl)n1`, the AC50 is 74.7 µM (active). Consider `c1cc[nH]c1`, for which the compound was called inactive. As to `Cc1cc(=O)oc2cc(O)ccc12`, the outcome was inactive. On the same count and under the same terms, then `O=C1NS(=O)(=O)c2ccccc21`, with “inactive”. On the same count and under the same terms, then `CCCCC(CC)C(=O)OCCOCCOCCOCCOC(=O)C(CC)CCCC` (stereo not given), with “inactive”; and `Oc1cccc2c(O)cccc12`, with “inactive”; and `FC(F)(F)C1(F)C(F)(F)C(F)(F)C(F)(F)C1(F)F`, with “inactive”.

Consider `O=C1c2ccc(O)c(O)c2C(=O)c2c(O)ccc(O)c21`, for which the outcome was inactive.

As for `CCCCCCCCCCCC[N+](C)(C)CCCCCCCCCCCC`, the AC50 was 4.84 µM (active). With `Oc1c(Cl)cc(Cl)cc1Sc1cc(Cl)cc(Cl)c1O`, the concentration at half-maximal activity (AC50) is 11.5 µM (active). On the same count and under the same terms, then `CCCCCCOC(=O)c1ccc(O)cc1`, with 59.6 µM (active). On to `CCCCCCCCCC=CCC1CC(=O)OC1=O` (stereo not given), for which the call was inactive. Still for that read-out and setting: under `CCc1cccc(CC)c1N(COC)C(=O)CS(=O)(=O)O` stands “inactive”.

(Values after PubChem BioAssay (EPA / NIEHS).)
